TIM10 inh: inhibits growth of TIM10 yeast strain. S. cerevisiae TIM10 strain growth, BacTiter-Glo luminescence, 24 h. inhibition, % at 10 µM. hit rate 1.4% among 330,000;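 active = inhibition of 40% or more at the single tested concentration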;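 note: wild-type TIM10 isogenic control strain grown at permissive 25 °C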
NLRP3 yeast inh: NALP3 inhibition in yeast; Yeast reconstituted NLRP3/ASC/caspase-1, beta-gal luminescence, 24 h; inhibition, % at 10 µM; hit rate 0.39% among 330,000; AID 2825;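 active = inhibition of 50% or more; inactive = inhibition below 50%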
NALP1 inh: NALP1 inhibition; hit rate 0.61% among 280,000; inhibition, % at 10 µM; S. cerevisiae NALP1/ASC/caspase-1 growth, X-gal OD620, 72 h; AID 2071; in the data active = inhibition mostly above about 24%, no sharp cut-off; inactive = mostly below about 32%
V-ATPase pHluor: regulators of yeast V-ATPase proton transport. AID 504577. response, % at 10 µM. hit rate 0.37% among 350,000. S. cerevisiae, pHLuorin cytosolic pH fluorescence; in the data active = response mostly above about 7.3%, no sharp cut-off; inactive = mostly below about 5.4%; note: actives read high
tim23-1 inh: tim23-1 yeast growth inhibition; hit rate 1.3% among 330,000; S. cerevisiae tim23-1 growth, BacTiter-Glo luminescence, 24 h; inhibition, % at 20 µM; AID 463212;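 active = growth inhibition of the mutant yeast at or above 50%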;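 note: temperature-sensitive mutant grown at 25 °C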
tim10-1 inh: inhibits growth of tim10-1 mutant yeast; S. cerevisiae tim10-1 ts strain growth, BacTiter-Glo, 24 h; inhibition, % at 20 µM; hit rate 2.2% among 330,000; AID 463190;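 active = inhibition of at least 40%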;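 note: mutant grown at 25 °C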
V-ATPase pH SP: regulators of yeast V-ATPase proton transport; response, % at 10 µM; shares compounds with V-ATPase pHluor; AID 602197; hit rate 2% among 980; S. cerevisiae pHLuorin cytosolic pH; in the data active = response above about 24%
A number is an active result; n = inactive; x = no result given; ! = not active in a repeat. Only some compounds are listed: those with a hit (about 4.2% of all), similar ones and a draw of the others.

SMILES	TIM10 inh	NLRP3 yeast inh	NALP1 inh	V-ATPase pHluor	tim23-1 inh	tim10-1 inh	V-ATPase pH SP
CCOC(=O)Cn1c(-c2ccccc2)nc2ccccc2c1=O	n	n	n	n	n	n	n
O=C(/C=C/c1ccccc1)NCCS(=O)(=O)N1CCN(c2ccccc2)CC1	n	n	x	6.5	n	n	n
CN(C)C(CNC(=O)c1ccc(S(=O)(=O)Nc2cccc(C(F)(F)F)c2)cc1)c1ccco1 (configuration not stated)	n	n	x	10	n	n	n
O=C(Cc1ccc([N+](=O)[O-])cc1)Nc1cccc(C(F)(F)F)c1	n	n	n	12	n	n	n
O=C1OCCC1Sc1nnc(-c2ccccc2)o1 (configuration not stated)	n	n	n	n	n	n	n
CCN(CC)S(=O)(=O)c1cccc(C(=O)Nc2cc(C)cc(C)c2)c1	n	n	n	n	n	n	x
Cc1c(C(=O)O)sc(=S)n1-c1ccc(Cl)cc1	n	n	n	n	n	n	n
O=C(CN1C(=O)NC2(CCCCCC2)C1=O)c1ccc(F)cc1	n	n	x	n	n	n	x
O=C(Cn1c(CO)nc2ccccc21)NCCc1ccccc1	n	n	n	8.1	n	n	n
CCn1c(=O)c(C(=O)NCc2ccccc2)c(O)c2ccccc21	n	n	n	n	n	n	x
CCc1sc(C(=O)NCc2ccco2)cc1C	n	n	n	12	n	n	n
COc1ccc2c(c1)c(C(C)=O)c(C)n2C	n	n	x	n	n	n	x
N/C(=N\O)c1ccc(N2CCN(c3ncccc3C(F)(F)F)CC2)nc1	n	n	n	26	n	n	n
Cc1occc1C(=O)N/N=C/c1ccc(OCc2ccccc2)cc1	n	n	n	n	n	n	x
CCOC(=O)C1C(C(=O)OC)=C(c2ccc(OC)cc2)c2ccc(OC)cc2N1S(=O)(=O)C(F)(F)F (configuration not stated)	n	x	x	8.0	n	n	n
CCC1Oc2ccccc2N(CC(=O)N2CC(C)CC(C)C2)C1=O (configuration not stated)	x	x	x	n	x	x	x
Cc1ccc(CSCC(=O)N2CCN(c3ccc(F)cc3)CC2)cc1	n	n	n	12	n	n	n
CCOC(=O)c1ccc(Oc2nc(NC)nc(OC)n2)cc1	n	n	n	n	n	n	x
Cc1nn(-c2ccccc2)c(Cl)c1/C=C1\C(=O)N(C)C(=S)N1C	n	n	n	47	n	n	n
C/C(=C/c1ccccc1)C(=O)N1CCC(C)CC1	n	n	n	11	n	n	n
C=CCn1c(SCC(=O)Nc2cc(C)ccc2OC)nnc1-c1ccco1	n	n	n	11	n	n	n
Cc1cc2c(c(=O)o1)C(CC(C)C)C(C#N)=C(N)O2 (configuration not stated)	n	n	n	n	n	n	x
COc1ccc(/C=C/C(=O)Nc2cc(S(=O)(=O)N3CCOCC3)ccc2OC)cc1	n	n	x	n	n	n	x
CCN(CC)C(=O)C1CCCN(c2ncnc3c2cnn3-c2ccc(Cl)cc2)C1 (configuration not stated)	n	n	n	n	n	n	x
O=C(NC1CCCC1)C(c1ccccc1)N(C(=O)c1csnn1)C1CCCC1 (configuration not stated)	n	n	n	n	n	n	x
SMILES	TIM10 inh	NLRP3 yeast inh	NALP1 inh	V-ATPase pHluor	tim23-1 inh	tim10-1 inh	V-ATPase pH SP
CCn1c2ccccc2c2cc(/C=C(/C#N)C(N)=S)ccc21	x	x	x	n	x	x	x
Cc1ccc(C(=O)Nc2ccc(S(=O)(=O)N3CCc4ccccc4C3)cc2)o1	n	n	n	n	n	n	x
Cn1c(=NC(=O)C(C)(C)C)sc2cccc(F)c21	n	n	n	n	n	n	x
CCOC(=O)COc1ccc2c(C#N)c3ccccn3c2c1	x	x	n	9.6	x	x	n
O=C(c1ccco1)N1CCN(c2ncnc3c2nnn3Cc2ccccc2Cl)CC1	n	n	n	10	n	n	n
COc1cccc(/C=C/C(=O)Nc2cc(S(=O)(=O)N3CCOCC3)ccc2OC)c1	n	n	x	12	n	n	n
CC1Nc2nc(NC(=O)C(C)(C)C)[nH]c(=O)c2N(C)C1C (configuration not stated)	n	n	n	12	n	n	n
Cc1ccc(-c2nn3nnnc3c3ccccc23)cc1C	n	n	n	7.7	n	n	n
COc1ccc(C(=O)C2CCCN(C(=O)C3=CCCC3)C2)cc1OC (configuration not stated)	n	n	n	10	n	n	n
C[n+]1cc[nH]c1SCC(=O)c1ccc(Cl)cc1	n	n	n	7.5	n	n	n
CSc1ncccc1C(=O)N1CCN(S(=O)(=O)c2ccc3ccccc3c2)CC1	n	n	x	10	n	n	n
Cc1c(NC(=O)c2cccc(NC(=O)COc3ccccc3C#N)c2)c(=O)n(-c2ccccc2)n1C	n	n	x	15	n	n	n
CN1CCc2c(sc(N)c2C(=O)O)C1	n	n	n	9.6	n	n	n
CCOC(=O)N=Nc1c(O)n(C)c2ccccc12	n	n	n	n	n	n	n
Cc1noc(C)c1C(=O)N1CCCC(C(=O)c2cccc(OC(C)C)c2)C1 (configuration not stated)	n	n	n	13	n	n	n
O=C(NC1CCCCCC1)c1ccc(OCC2CCCO2)cc1 (configuration not stated)	n	n	n	7.8	n	n	n
Cc1nc(C)c(-c2ccc(SCc3ccccc3C)nn2)s1	n	n	n	10	n	n	n
CCCCCCCCCCCC1=C(O)C(=O)C=C(O)C1=O	x	x	x	n	x	x	x
O=C(NC1CCCC1)c1ccc([N+](=O)[O-])s1	n	n	n	n	n	n	x
CCc1ccc(NC(=O)C2CCCN(S(=O)(=O)c3cnc[nH]3)C2)cc1 (configuration not stated)	n	n	n	11	n	n	n
CC1CCCCC1NC(=O)CCN1C(=O)C2C3C=CC(C3)C2C1=O (configuration not stated)	n	n	n	n	n	n	x
Cc1cccc(OCCNc2cc(N3CCN(C)CC3)ccc2[N+](=O)[O-])c1	n	n	n	n	n	n	x
CC1CCN(C(=O)Cn2cnc3c(cnn3C(C)(C)C)c2=O)CC1	n	n	n	11	n	n	n
CCOC(=O)NC(=O)c1cn(CCNCCO)c(=O)[nH]c1=O	n	n	n	n	n	n	x
O=C/C(=C\Nc1ccc(Br)cc1)c1nc2ccccc2o1	n	n	n	8.9	n	n	n
Cc1ccc2[nH]c(=O)c(CN(Cc3ccccc3Cl)C(=O)N3CCOCC3)cc2c1	n	n	n	16	n	n	n
Cc1nn(CC#N)c(=O)n1-c1ccc(Cl)cc1	n	n	n	n	n	n	n
COCCCNC(=O)Cn1c(=O)n(Cc2ccc(F)cc2)c(=O)c2sccc21	n	n	n	n	n	n	x
O=C(Nc1ccc(F)c(F)c1)C1CCN(S(=O)(=O)c2cccs2)CC1	n	n	x	8.3	n	n	n
